Test results reported in PubChem BioAssay AID2401 (Southern Research Specialized Biocontainment Screening …, 2010).
The whole screen tested about 2,200 compounds, of which about 530 (24%) were called active. Only a sample is shown. Results with a measured potency or affinity are listed apart. A number with no mark means an inactive call.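 The calls were made as follows: active = inhibition above a set limit at one or more concentrations of the dose series; inactive = inhibition under that limit at every dose.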

Test: S. Typhimurium nonspecific reporter signal inhibition – Salmonella Typhimurium, GFP fluorescence, counter-screen for PhoP regulon inhibitor project, dose response (AID 2401);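 also: S. typhimurium with Mg-insensitive nmpC-GFP reporter grown at 10 µM Mg2+; drop in reporter fluorescence reflects general culture growth inhibition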
Settings: 4 h; series mostly up to 150 µM; inhibition: at the top concentration

Compound | inhibition
CCN1CCN(c2oc(COc3ccc(Cl)cc3)nc2C#N)CC1 | -11.3%
COc1ccc(NC(=O)C(Sc2nnc(-c3ccncc3)n2-c2ccccc2C)c2ccccc2)cc1Cl (stereo not drawn) | 39.3%
Cc1ccc(S(=O)(=O)NC2c3cccc4cccc(c34)C2Sc2n[nH]c(N)n2)cc1 (stereo not drawn) | -1.11%
Cc1ccc(S(=O)(=O)N2C(=O)CCC2C(=O)N2CCN(C)CC2)cc1 (stereo not drawn) | -6.94%
Cc1cccc(C=Nc2ccc3c(c2)oc2ccccc23)c1O | 2.82%
COc1ccc2cc(C)c3nnc(SCC(=O)Nc4nc(-c5ccccc5)cs4)n3c2c1 | -14.2%
c1ccc2cc(CSCc3nc4ccccc4[nH]3)ccc2c1 | 21.6%
CN(C(=O)c1ccc2c(c1)OCO2)C1(C(=O)NC2CCCCC2)CCCCC1 | -27.6%
CC(=O)Nc1ccc(C(=O)Nc2nc(-c3cc(C)n(Cc4ccccc4)c3C)cs2)cc1 | 17.5%
O=C(CSc1nc2ccccc2o1)Nc1ccc(N2CCOCC2)c(Cl)c1 | 10.2%
N#Cc1nc(-c2ccco2)oc1NCCCN1CCOCC1 | -4.28%
N#C/C(=C\c1c(Cl)cccc1Cl)c1nc2ccccc2[nH]1 | -16.6%
S=C(NN=C1C2CC3CC(C2)CC1C3)Nc1ccccc1 | -8.54%
C=CCNc1ncnc2c1[nH]c1ccc(C)cc12 | 37%
Cc1ccc2[nH]c3c(NCc4ccccc4)ncnc3c2c1 | -8.46%
COc1cccc(-c2nnc(SCC(=O)Nc3ccc(OC)c(OC)c3)n2N)c1 | 8.89%
Cc1ccc(C=Nc2ccccc2C(N)=O)s1 | 19.4%
CC1(C)CC(=O)C=C(Nc2ccc(Br)cn2)C1 | -21.7%
Cc1ccc(NC(=S)NCc2cccnc2)cc1 | -17.2%
S=C(NCc1cccnc1)Nc1cccc(Cl)c1 | 8.84%

Compound | inhibition
OC(COCc1cccs1)CN1CCN(c2ccccn2)CC1 (stereo not drawn) | -21.3%
Cc1oc(CC(C)C)c(CN)c1C(=O)O | -14.3%
Cc1nc(N)sc1Cc1ccc2c(c1)OCO2 | 24.2%
CC(=O)Nc1cccc(OCC(=O)Nc2ccc(F)cc2)c1 | -31.6%
CC(=O)Nc1cccc(OC(=O)c2ccoc2C)c1 | -30.2%
CCN(CC)c1nc2n(c(=O)n1)CCO2 | -33.8%
Cc1cc(O)ccc1Nc1nc2ccccc2nc1Nc1ccc(O)cc1C | 33.7%
Cc1ccccc1Nc1nc(-c2sc(NC(=O)c3cccc(Cl)c3)nc2C)cs1 | 17%
Cc1ccc(O)c(-c2cc(-c3cccc(F)c3)n[nH]2)c1 | 27.2%
C=CCNC(=O)C(=O)NN=C1CCN(C)CC1 | -26.4%
N#CCOC(=O)c1sccc1-n1cccc1 | -11.9%
O=C(Cc1ccccc1)Nc1cccc(N2C(=O)C=CC2=O)c1 | 30.8%
Cc1ccc(C2NNC(=O)C2NC(=O)c2ccccc2)cc1 (stereo not drawn) | -23.9%
Cc1ccc(-c2nnn(CC(=O)Nc3ccccc3-c3ccccc3)n2)c(-n2cnnn2)c1 | 1.9%
Cc1cc(Nc2ccc(Cl)cc2)nc(N)n1 | 32.1%
CC(C)(C)c1nn(-c2ccccc2)c2[nH]c(=O)c(CNCc3ccco3)cc12 | -17.9%
CC1(C)SC(=S)N(NC(=O)Nc2ccccc2)C1N(O)C(=O)Nc1ccccc1 (stereo not drawn) | -13.4%
Cc1ccc(Nc2cc(C)nc3nc(C)nn23)cc1 | -17.3%
COc1ccc2c(c1)cc1n2CCN2CCCN=C12 | 13.7%
O=P(Cc1cc[n+]([O-])cc1)(c1ccccc1)c1ccccc1 | -29.2%

Compound | inhibition
CCOC(=O)CCCNC(=O)COC(=O)CCC(=O)c1ccc(F)cc1 | 3.03%
CCCCn1cnc2c(cnn2-c2ccc(F)cc2)c1=O | -17.3%
Cc1cccnc1NC(=O)CCCN1C(=O)c2ccccc2C1=O | 6.01%
O=C(CCN1C(=O)COc2ccccc21)NCCN1CCOCC1 | -16.8%
COc1cccc(/C=N/n2c(C)nc3ccccc32)c1OC | -14%
Cc1ccc(-n2c(C)cc(-c3csc(N)n3)c2C)cc1 | 39.9% [at 75 µM]
Nc1nc(-c2ccc(Br)cc2)cs1 | -12.1%
Cc1cc(-c2csc(N)n2)c(C)n1C | 23.3%
NC(N)=Nc1nc(C2COc3ccccc3O2)cs1 (stereo not drawn) | 35.6%
CN(C(=O)C1CCOC1)c1nnc(-c2ccccn2)s1 (stereo not drawn) | -15.8%
COc1ccc(-c2cc(C(=O)Nc3cc(C)n(Cc4ccc(Cl)cc4)n3)no2)cc1OC | -13.3%
COc1cc(S(=O)(=O)N2CCCCC2)ccc1NC=O | -0.23%
CC1(C)CC2CC(C)(CN2C(=O)COC(=O)c2n[nH]c(=O)c3ccccc23)C1 (stereo not drawn) | -15.4%
O=C1Nc2ccccc2C12OCC1(CO2)COC2(OC1)C(=O)Nc1ccccc12 (stereo not drawn) | 15.1%
NCCCCCc1nnc(SCc2ccc(Cl)cc2Cl)o1 | 16.6%
O=C(Nc1ccc(O)cc1)c1cc2n(n1)C(C(F)(F)F)CC(c1ccco1)N2 (stereo not drawn) | -2.81%
O=C(c1cc(-c2cccs2)nc2ccccc12)N1CCN(c2ccccc2O)CC1 | 16.9%
O=C(O)CCc1nn2c3ccccc3n(CCN3CCCCC3)c2nc1=O | -3.63%
